Most compounds without a hit are left out; they make up all but 27% or so of the library.
Cav3 T inh: human Cav3.2 channel inhibition, primary screen; O95180; Cav3.2-expressing cells, Fluo-4 calcium fluorescence FDSS; hits give low values; 100,000 compounds, 4% hits; B-score at 10 µM; AID 449739;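 active = single-dose well whose peak fluorescence ratio is a statistical outlier from its plate by either plate-standardised score or position-corrected B-score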
CYP2C19 inhib: blocks human cytochrome P450 2C19 | P33261 | CYP2C19 Supersomes, luciferin-H EGE luminescence, 30 min | inhibition, % at 5 µM | 96,000 compounds, 21% hits | AID 778;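 active = CYP2C19 inhibition above a set limit at 5 µM in the primary screen, cut at about 50% in these data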;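 also: plate controls were negative control wells for no effect and 2.5 mM tranylcypromine positive control for full effect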
CYP2C19 activ: increases human CYP2C19 enzyme activity | activation factor at 5 µM | recombinant CYP2C19, luciferin-H EGE luminescence; hits give high values; 0 = fully inhibited enzyme, 1 = untreated enzyme | AID 1025 | 96,000 tested, under 10 active;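 active = activation factor of at least 2 at 5 µM in the primary screen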;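 also: 0 = wells with 2.5 mM tranylcypromine and 1 = vehicle-only wells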
CYP2C9 act: activators of human CYP2C9; P11712; recombinant CYP2C9, luciferin-H conversion, luminescence; hits give high values; factor 1 = untreated enzyme, 0 = blocked; activation factor at 5 µM; 96,000 compounds, 1.4% hits;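 active = activation factor of 2 or more for CYP2C9 at a 5 µM dose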;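 also: 0 = sulfaphenazole-blocked wells and 1 = vehicle-only wells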
CYP2C9 inh: human CYP2C9 inhibition; 96,000 compounds, 20% hits; P11712; CYP2C9 Supersomes, luciferin-H conversion, luminescence; inhibition, % at 5 µM;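 active = blocking of liver enzyme CYP2C9 beyond about 50% at 5 µM, limit read from the data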
Active calls of the source: *; nt = no result given.

SMILES	Cav3 T inh	CYP2C19 inhib	CYP2C19 activ	CYP2C9 act	CYP2C9 inh
Cc1ccccc1OCc1nnc2c3cnn(C)c3ncn12	0.24	41	0.6	1	1
COc1cc2c(cc1OC)-c1nnc(C)n1C(C)(C)C2	-0.26	-26	1.3	1.3	-26
COc1ccc(OC)c(C2=NOC(C(=O)Nc3cccc(C(C)=O)c3)C2)c1 (stereo unspecified)	1	52*	0.5	2.3*	-134
COc1cc(OC)cc(C(=O)N2c3ccc(F)cc3CCC2C)c1 (stereo unspecified)	-4.6*	54*	0.5	0.8	20
COc1ccccc1N1CCN(C(=O)CSc2nc3ccccc3c(=O)n2CC2CCCO2)CC1 (stereo unspecified)	nt	22	0.8	0.3	66*
O=C(c1cc(-c2ccc3c(c2)OCO3)on1)N1CCN(c2ccccc2)CC1	-2.3	10	0.9	0.5	50*
N#CCCSc1ccccc1NC(=O)c1ccc(S(=O)(=O)N2CCCC2)cc1	-0.07	19	0.8	0.2	76*
COC(=O)c1ccc(C(=O)OC)c(NC(=O)COC(=O)C23CC4CC(CC(O)(C4)C2)C3)c1	1.5	13	0.9	0.4	58*
N#CCCSc1nc(N2CCOCC2)c2c(c1C#N)CCCC2	nt	91*	0.1	0	97*
CCSc1nc(N)c2c3c(sc2n1)CN(C)CC3	0.79	19	0.8	1.2	-19
COc1cccc(NC(=O)COc2ncnc3sc(C)c(C)c23)c1	0.036	0	1	1	2
Cc1cc(C)nc(N2CCN(CC(=O)NCc3ccccc3)CC2)n1	0.25	-9	1.1	1	-4
Cc1ccc(OCc2nnc(SCC(=O)c3ccccc3)n2-c2ccccc2)cc1	-4.4*	nt	nt	nt	nt
Cc1nc2nc(Cc3ccccc3)[nH]n2c(=O)c1Cl	nt	-14	1.1	0.3	69*
CCNc1oc(COc2ccccc2F)nc1C#N	1.1	96*	0	0.6	39
O=[N+]([O-])c1cc(/C=N/O)ccc1SCc1ccccc1	-0.19	20	0.8	0.7	26
CS(=O)(=O)N(CC(=O)NCc1ccc2c(c1)OCO2)Cc1ccc(Cl)cc1	-2.7	79*	0.2	0.2	81*
Cc1ccc2nsnc2c1S(=O)(=O)N(Cc1cc2cccc(C)c2[nH]c1=O)CC1CCCO1 (stereo unspecified)	-0.3	7	0.9	0.2	78*
Cc1c(NC(=O)C2C3C=CC(C3)C2C(=O)O)c(=O)n(-c2ccccc2)n1C (stereo unspecified)	0.72	5	0.9	0.9	11
COc1ccc(Cn2nnc3c(=O)[nH]c(C4CCCN(C(=O)c5ccccc5)C4)nc32)cc1 (stereo unspecified)	1.2	nt	nt	nt	nt
CCN(CC)c1ccc(/C=C/c2nc3ccccc3s2)cc1	-3.9*	27	0.7	1.4	-45
O=C(Nc1cccn(Cc2c(Cl)cccc2Cl)c1=O)c1ccccc1Cl	-2.9	80*	0.2	0.3	67*
CCN1C(=O)N(C)[C@@H](c2ccccc2)C(C(=O)OC)=C1C	0.38	nt	nt	nt	nt
Cc1cccc(-n2cnc(C(=O)NC3CCCCCC3)c2)n1	0.5	26	0.7	1.5	-54
Cc1c(C(=O)Nc2ccc(Cl)cc2)c2ccccn2c1C(=O)c1ccccc1	-0.9	15	0.9	0.7	33
SMILES	Cav3 T inh	CYP2C19 inhib	CYP2C19 activ	CYP2C9 act	CYP2C9 inh
COc1cccc(CNC(=O)C2CCC(CNS(=O)(=O)c3cccc4nsnc34)CC2)c1 (stereo unspecified)	0.46	16	0.8	0.7	28
COc1ccccc1Cn1c(-c2ccccc2OC)nc2ccccc21	-6.4*	-29	1.3	1.1	-6
CCCC1=C(C(=O)OCC)C(c2ccc(NC(C)=O)cc2)NC(=O)N1 (stereo unspecified)	0.19	3	1	1	5
CN1CCN(C(=O)C2=C[C@@H](C3CC3)C[C@@H](OCc3ccc(CO)cc3)O2)CC1	0.6	nt	nt	nt	nt
COc1ccc(CNC(=O)c2csc(Cc3ccc(Cl)cc3)n2)cc1	nt	57*	0.4	0.4	62*
CCS(=O)(=O)C(=C(Nc1ccc(OC)cc1)Nc1ccc(OC)cc1)S(=O)(=O)CC	0.68	2	1	1.1	-7
O=C(Nc1ccc(-n2cnnn2)cc1)C1CCCCC1	2.1	33	0.7	0.7	31
O=C(c1ccccc1Nc1ccc(SC(F)F)cc1)N1CCCCC1	-7*	88*	0.1	0.5	53*
O=C(NCCn1cc(SCc2ccc(F)cc2)c2ccccc21)c1c(F)cccc1F	-0.013	nt	nt	nt	nt
Cc1ccc(-c2c(C)n([O-])c3c([n+]2=O)CCCC3)o1	-0.13	19	0.8	0.9	14
CCC1C(=O)Nc2nc(-c3ccccc3)c(-c3ccccc3)n2N=C1C (stereo unspecified)	-3	-3	1	0.8	20
O=C(NC(Cc1ccccc1)C(=O)N1CCN(c2ccccn2)CC1)c1ccco1 (stereo unspecified)	1.5	21	0.8	0.9	10
Cn1c(COc2ccc3ccccc3c2)nnc1SCC(=O)OC1CCCCC1	-3.7	nt	nt	nt	nt
COc1ccccc1N1CCN(S(=O)(=O)c2ccc3c4c(cccc24)C(=O)N3C)CC1	0.29	64*	0.4	0.3	72*
CNc1oc(-c2cccs2)nc1C#N	nt	1	1	1.3	-29
O=C(COc1ccccc1)Nc1cccc(-c2nc3cc4ccccc4cc3[nH]2)c1	-2.1	44	0.6	0.2	80*
Cc1cc2c(cc1C)NC(c1c(C)n(C)n(-c3ccccc3)c1=O)C1=C(CC(C)(C)CC1=O)N2 (stereo unspecified)	-0.91	-6	1.1	1.2	-17
CCCC(=O)Nc1ccccc1-c1nnc(SC)[nH]c1=O	0.37	-8	1.1	0.8	23
CCOc1ccc(-n2cc(C(=O)Nc3ccc(Cl)cn3)c3cc(OC)c(OC)cc3c2=O)cc1	0.38	-20	1.2	1.1	-7
O=C(COC(=O)c1ccc(Cl)c(S(=O)(=O)N2CCCC2)c1)NC1CCCC1	-0.14	65*	0.3	0.7	34
O=C(CNCCO)N1CCc2ccccc21	1.2	4	1	1	-1
CCC(C)(C)n1nnnc1C(c1cc2cc(C)ccc2[nH]c1=O)N1CCCc2ccccc21 (stereo unspecified)	nt	33	0.7	0.4	64*
O=C(/C=C/N1CCOCC1)c1ccc(-c2ccccc2)cc1	-0.031	21	0.8	0.1	89*
C(=C\c1ccccc1)/CN1CCN(C(c2ccccc2)c2ccccc2)CC1	-0.95	nt	nt	nt	nt
O=C(Oc1ccccc1)c1ccccc1OS(=O)(=O)c1ccccc1	-2.5	44	0.6	0.4	59*
CCN(C(=O)c1cn(CC)c(=O)c2cc(OC)c(OC)cc12)c1ccccc1C	0.41	10	0.9	0.9	12
Cc1ccc2[nH]c(=O)c(CN(Cc3ccco3)C(=O)c3ccncc3)cc2c1	0.18	100*	0	0	96*

From PubChem
